Only some compounds are listed: those with a hit (about 2.4% of all), similar ones and a draw of the others.
Apoferritin bind: binds horse apoferritin like a general anesthetic | Potency, µM (highest dose often 77.5 µM), for inactives: at the top dose activity change, negative = displacement, most hits filed as inhibitors | apoferritin/1-aminoanthracene competitive binding, fluorescence | 0.074% of 350,000 active | P02791 | AID 485281; further: on the % scale 0 is the no-effect control and ±100 the full control effect; nearly all actives have a fitted effect of over 20% in size
Target sequence (P02791 2-175 limits assumed): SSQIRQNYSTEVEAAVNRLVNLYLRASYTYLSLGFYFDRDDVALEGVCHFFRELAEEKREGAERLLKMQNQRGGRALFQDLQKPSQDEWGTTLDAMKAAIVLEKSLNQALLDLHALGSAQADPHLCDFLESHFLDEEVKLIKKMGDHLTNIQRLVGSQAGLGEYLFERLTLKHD
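Apoferritin-based anesthetic binding model; compound displacement of fluorescent 1-AMA measured as endpoint fluorescence after 10 minutes at room temperature, scaled to free-ligand and complex controls.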
TGFb SMAD3 inh: inhibitors of TGF-b signaling | 1.2% of 410,000 active | Potency, µM (series often up to 46.1 µM), for inactives: top-dose activity, negative = inhibition, hits mostly inhibitors | HepG2 CAGA-GFP TGF-b/SMAD3 reporter, GFP fluorescence, 18 h; TGF-beta stimulated, 500 pg/mL final; further: on the % scale 0 is the no-effect control and ±100 the full control effect; nearly all actives have a fitted effect of over 65% in size
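Per well, imaged GFP fluorescence of HEPG2 CAGA-GFP cells gives the signal; cells get compound, then TGF-beta (500 pg/mL final), 18 h at 37 degrees C; %Activity versus -TGF-beta and +DMSO controls.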
HepG2 tox: HepG2 cytotoxicity, counter-screen for TGF-b inhibitors; AID 588856; Potency, µM (doses to about 46.1 µM), inactives show at the highest dose activity change, negative = cytotoxicity, hits mostly cytotoxic; HepG2 CAGA-GFP viability, ATP luminescence, 18 h; 0.76% of 410,000 active
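HepG2 CAGA-GFP cells (1000/well, DMEM with 1% FBS) received compound, then TGF-beta at 500 pg/mL final, and were incubated 18 hours at 37 degrees C. Viability was read by CellTiter-Glo luminescence. Media-only wells were set as complete cell-killing and DMSO as no toxicity.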
ATXN2 expr inh: inhibitors of ATXN2 expression | 0.72% of 360,000 active | AID 1745845 | HEK-293 ATXN2-luciferase reporter, luminescence, 24 h | Potency, µM (highest dose often 57 µM), for inactives: top-dose activity change, negative = inhibition, hits mostly inhibitors; further: on the % scale 0 is the no-effect control and ±100 the full control effect; nearly all actives have a fitted effect of over 55% in size
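ATXN2-luciferase reporter cells (luciferase flanked by upstream and downstream ATXN2 gene portions) were treated 24 h at 37 °C with compounds at up to 57 uM. SteadyGlo luminescence gave expression; GF-AFC fluorescence gave viability.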
S2 tox: viability counter-screen for ATXN expression inhibitors | S2 cells (HEK-293 line with an ATXN2-luciferase reporter) viability, CellTiter-Fluor protease fluorescence, 24 h | Potency, µM (doses to about 56.7 µM), most hits filed as cytotoxic | 0.49% of 400,000 active | AID 651635; further: nearly all actives have a fitted effect of over 40% in size
Active calls of the source: *; i = inactive; u = inconclusive; x = no result given; ! = not confirmed by another sample. The call rests on the fitted dose curve; in most records, active means well fitted curve in the direction sought with a large enough effect; inconclusive means small, poorly fitted or top-dose-only effect, or another doubt; inactive means no such curve, though single readings can be large; an effect the other way counts as inactive or inconclusive. Potency means the concentration at half of the fitted maximal effect.

SMILES	Apoferritin bind	TGFb SMAD3 inh	HepG2 tox	ATXN2 expr inh	S2 tox
Cc1cc(C)c2nc(C)cc(Nc3ccc(C(=O)N(C)C)cc3)c2c1	-9.8%	22.3%	34.7%	x	i
COc1ccccc1Cc1c(-c2ccco2)nc2c3ccccc3ccn12	x	x	x	57.3%	i
CC(C)(C)c1ccc(S(=O)(=O)/N=C2\C=C(NS(=O)(=O)c3ccccc3)C(=O)c3ccccc32)cc1	-10.9%	u	-50.6%	-16.8%	u
CCCCCCNC(=O)O[C@H]1Cn2c(=O)n(CCCCCC)c(=O)n2[C@@H]2CN(S(=O)(=O)c3ccc(C)cc3)C[C@]12O	x	u	22.4µM*	u	x
COc1ccc(C)cc1NC(=O)CSc1ccc(-c2ccccn2)nn1	u	u	0.0%	14.1µM*	u
CC(=O)c1cccc(NC(=O)C2(C)Cc3c(-c4ccccc4)ccnc3O2)c1 (stereo not drawn)	x	34.1%	-7.7%	-18.8%	u
NC(N)=N/N=C\c1c(Cl)cccc1Cl	-8.3%	x	x	x	x
CCOC(=O)c1c(-c2ccccc2)oc2ccc(OCC(O)CNCCN(C)C)cc12 (stereo not drawn)	-2.5%	u	14.1µM*	-36.2%	x
O=C(NC(=S)Nc1ccccc1N1CCCCC1)c1ccco1	1.4%	11.2µM*	-42.3%	19.1%	i
O=C(CCl)N(C/C=C/c1ccccc1)c1ccc2c(c1)OCCO2	-13.1%	u	-2.5%	1.34µM*	1.34µM*
O=S(=O)(Nc1ccc(NS(=O)(=O)c2ccccc2)cc1)c1ccccc1	x	1.5%	-4.6%	x	i
CC[n+]1c(/C=C/c2ccc(N(C)C)cc2)ccc2ccccc21	u	3.55µM*	-60.1%	u	x
CC1(C(=O)NCc2cccs2)CCN1C(=O)Cc1ccc(Cl)cc1Cl (stereo not drawn)	x	12.1%	-3.9%	-10.1%	i
CN(C)c1nc2cc(Cl)ccc2cc1CN(Cc1ccc2c(c1)OCO2)C(=O)c1ccoc1	x	x	x	x	i
OCCNc1nc2ccccc2nc1NCCO	-4.5%	5.0%	-31.4%	0.4%	i
Cc1c(NC(=O)c2ccc([N+](=O)[O-])o2)cccc1-c1nc2ncccc2o1	0.3%	u	25.1µM*	u	u
CC(C)OC(=O)c1cccc(C(=O)OCc2ccco2)n1	-19.7%	-12.7%	7.08µM*	-3.5%	i
CN(C)/C=C1/N=C(c2ccccc2)OC1=O	u	15.1%	-12.0%	12.3%	i
CCOC(=O)c1c(CSc2ccc(CC)cc2)oc2ccc(O)c(CN(C)C)c12	-12.6%	u	22.4µM*	15.8µM*	x
Cc1cc(C)c2c(N)c(C(=O)Nc3ncc(C)s3)sc2n1	114.8%	0.0%	-53.4%	2.51µM*	i
Cc1nn(C)c(C)c1NC(=S)Nc1ccc(S(=O)(=O)Nc2ncccn2)cc1	0.2%	u	10.3%	-4.9%	i
CCOc1ccccc1/C=C/c1onc(C)c1S(=O)(=O)N1CCC(C(=O)N(CC)CC)CC1	-23.9%	u	4.7%	x	u
Cc1c(C(=O)c2no[n+]([O-])c2C(=O)c2cnn(C)c2C)cnn1C	-11.6%	7.94µM*	11.2µM*	u	x
COc1ccccc1C(CCNCc1ccc(N(C)C)cc1)c1ccc(OC(C)C)cc1 (stereo not drawn)	u	u	-113.1%	x	31.6µM*
COc1cccc(C(=O)C(C#N)=C(SC)SC)c1	-1.2%	u	10µM*	x	x
SMILES	Apoferritin bind	TGFb SMAD3 inh	HepG2 tox	ATXN2 expr inh	S2 tox
COc1ccccc1C(CCNCc1ccccc1)c1ccc(OC(C)C)cc1 (stereo not drawn)	-9.8%	u	12.6µM*	28.2µM*	u
Cc1ccc(Sc2ccc(N3CCCC(C(=O)Nc4ccc(Br)cc4)C3)nn2)cc1 (stereo not drawn)	-16.0%	u	-9.2%	-6.3%	u
CCOc1ccc(NC(=O)c2c(NCc3cccnc3)sc3c2CCC(C)C3)cc1 (stereo not drawn)	-19.9%	12.6µM*	-40.7%	x	x
Cc1ccc(Nc2c(-c3ccc(C)cc3)nc3ccc(C)cn23)cc1	-7.5%	17.9%	12.9%	14.1%	i
O=C(Nc1ccc(S(=O)(=O)N2CCOCC2)cc1)c1cc(Cl)ccc1NS(=O)(=O)c1ccc(Cl)s1	x	x	x	-12.0%	15.8µM*!
CCOC(=O)[C@]12CCCC=C1N(Cc1ccco1)C(=O)[C@H](CC(=O)N1CCN(C(=O)c3ccco3)CC1)C2	x	x	x	20.1%	i
Cc1cc(=O)c2c(O)c3c(O)cc(=O)c4c3c3c(cc(O)c1c23)C(C)(C)C=4O	x	x	x	27.3µM*!	i
COc1ccccc1-c1ccc2c(c1)C(C)(Cc1ccc(Cl)c(Cl)c1)C(=O)N2 (stereo not drawn)	x	14.1µM*	-100.8%	u	u
NC(N)=N/N=C/c1ccc(Cl)c(Cl)c1	-15.7%	u	12.6µM*	u	i
CCC1CCCCN1CCCNC(=O)c1ccc2c(c1)N(Cc1ccc(Cl)cc1)C(=O)c1ccccc1S2(=O)=O (stereo not drawn)	u	u	11.2µM*	28.2µM*	i
COc1cccc(C(=O)NCC(=O)OCc2cc(=O)n3nc(C)sc3n2)c1	34.3%	-0.6%	5.9%	3.7%	i
O=C(Nc1ccc(C(=O)OCc2cc(=O)n3c4c(sc3n2)CCCC4)cc1)c1ccccc1	7.2%	u	0.6%	x	x
O=C1C(Cl)=C(NCCCN2CCOCC2)C(=O)c2ccccc21	x	u	-41.5%	u	u
Cc1ccc2nc(-c3ccc(Cl)cc3)c(CC3CCCCC3)n2c1	x	-29.1%	-42.3%	8.1%	u
COC(=O)c1ccc(NC(=O)CCc2c(C)nc3c(c(C)nn3C(C)(C)C)c2C)cc1	u	15.8µM*	-47.1%	12.9%	i
NC(Cc1cnc[nH]1)c1csc(Nc2ccc(C(F)(F)F)cn2)n1 (stereo not drawn)	x	19.7%	-22.3%	-0.9%	i
O=c1c2ccccc2nnn1Cc1ccccc1Cl	14.1µM*	-0.2%	-0.4%	0.0%	i
Cc1cc(O)c(C(C)C)cc1C1(c2cc(C(C)C)c(O)cc2C)OC(=O)c2ccccc21	-2.1%	12.6µM*	14.1µM*	u	x
Cc1ccc(NS(=O)(=O)c2ccc(-c3cnc(C4CC4)o3)cc2)c(C)c1	-3.4%	12.6µM*	-68.2%	x	u
S=c1nc2ccccc2c2nc(-c3ccccc3Br)[nH]n12	-6.9%	0.0%	-2.5%	25.1µM*	u
O=C(NCCNCCO)C1(C(F)(F)F)CC(CCc2ccccc2)CCCO1 (stereo not drawn)	-17.8%	3.98µM*	-21.6%	x	x

Screening data as filed in PubChem BioAssay.
